PubChem BioAssay (Tox21)
Inconclusive results are not listed. The source made the active and inactive calls. Unless noted, the call rests on the fitted dose curve; in most records, active means well fitted curve in the direction sought with a large enough effect in the repeat runs; inconclusive means weak or mixed curves; inactive means no such curve, though single readings can be large; an effect the other way counts as inactive or inconclusive.

How the values were obtained:
[1] = molecular target: Luciferin 4-monooxygenase (Photinus pyralis) (UniProt P08659); experiment: qHTS assay to identify small molecule inhibitors of firefly luciferase (AID 1224835); further: nearly all actives have a fitted effect of over 25% in size; further: potency means the concentration at half of the fitted maximal effect
Chain of Luciferin 4-monooxygenase (Photinus pyralis) (P08659 whole entry, looked up): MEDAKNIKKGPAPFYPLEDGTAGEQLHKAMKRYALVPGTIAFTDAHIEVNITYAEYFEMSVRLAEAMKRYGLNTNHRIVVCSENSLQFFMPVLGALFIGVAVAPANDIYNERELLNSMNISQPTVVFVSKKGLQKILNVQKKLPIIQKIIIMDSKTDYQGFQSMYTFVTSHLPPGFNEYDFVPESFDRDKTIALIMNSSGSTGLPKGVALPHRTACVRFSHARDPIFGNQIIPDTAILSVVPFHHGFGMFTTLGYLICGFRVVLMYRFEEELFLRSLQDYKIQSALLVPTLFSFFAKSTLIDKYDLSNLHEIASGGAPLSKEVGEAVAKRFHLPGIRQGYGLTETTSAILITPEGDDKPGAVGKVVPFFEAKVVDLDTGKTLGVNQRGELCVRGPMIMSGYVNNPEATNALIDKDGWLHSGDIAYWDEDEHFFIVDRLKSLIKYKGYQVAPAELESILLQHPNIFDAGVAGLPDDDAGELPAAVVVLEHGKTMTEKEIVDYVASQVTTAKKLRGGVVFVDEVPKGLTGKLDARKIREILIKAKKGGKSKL
Procedure, shortened: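 Biochemical qHTS: compounds run as interplate titrations against purified firefly enzyme, with D-luciferin and ATP each at its KM concentration. Light output recorded by CCD imaging.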

[2] = qHTS assay to identify small molecule antagonists of the constitutive androstane receptor (CAR) signaling pathway - cell viability counter screen (AID 1224837); further: nearly all actives have a fitted effect of over 45% in size; further: potency means the concentration at half of the fitted maximal effect
Procedure, shortened: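 Counter screen run in HepG2-CYP2B6-hCAR cells: 4 hr settle, compound titration (15 concentrations) with 50 nM CITCO, 23 hr at 37 C/5% CO2, CellTiter-Fluor fluorescence.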

[3] = molecular target: Nuclear receptor subfamily 1 group I member 3 (Homo sapiens) (UniProt Q14994); experiment: qHTS assay to identify small molecule antagonists of the constitutive androstane receptor (CAR) signaling pathway (AID 1224838);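 further: HepG2 cells stably expressing hCAR with CYP2B6 luciferase reporter stimulated by CITCO; nearly all actives have a fitted effect of over 40% in size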; further: potency means the concentration at half of the fitted maximal effect
Chain of Nuclear receptor subfamily 1 group I member 3 (Homo sapiens) (Q14994 whole entry, looked up): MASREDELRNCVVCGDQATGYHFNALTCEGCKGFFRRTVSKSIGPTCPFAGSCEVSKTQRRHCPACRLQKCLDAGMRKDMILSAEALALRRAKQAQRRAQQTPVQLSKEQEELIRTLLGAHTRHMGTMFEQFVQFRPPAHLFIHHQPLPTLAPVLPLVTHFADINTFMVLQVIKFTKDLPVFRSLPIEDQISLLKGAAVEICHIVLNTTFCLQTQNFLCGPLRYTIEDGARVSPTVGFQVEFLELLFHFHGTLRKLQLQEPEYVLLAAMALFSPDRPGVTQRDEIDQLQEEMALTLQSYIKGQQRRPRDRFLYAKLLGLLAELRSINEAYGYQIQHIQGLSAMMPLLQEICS
Procedure, shortened: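 Cell line: HepG2 double-stable for hCAR and CYP2B6-2.2kb reporter. Agonist: CITCO, 50 nM final. Compounds: 15 concentrations, 24 h, 37 C. Detection: ONE-Glo luminescence.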

[4] = molecular target: Nuclear receptor subfamily 1 group I member 3 (Homo sapiens) (UniProt Q14994); experiment: qHTS assay to identify small molecule agonists of the constitutive androstane receptor (CAR) signaling pathway (AID 1224839); further: nearly all actives have a fitted effect of over 15% in size; further: potency means the concentration at half of the fitted maximal effect;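 on activation: HepG2 cells stably carrying human CAR and a CYP2B6 luciferase reporter; series mostly up to about 92 µM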
Procedure, shortened: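 Double-stable HepG2 cells (hCAR, CYP2B6-2.2kb) seeded 4 h before compound addition. Exposure 24 h with 0.75 uM PK11195 final. Luciferase detected by ONE-Glo.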

[5] = qHTS assay to identify small molecule antagonists of the estrogen related receptor signaling pathway with the pleiotropic PPARgamma coactivator (PGC) from Tox21 10K library - cell viability counter screen (AID 1224840; active means well fitted cell-killing curve with a large enough effect in the repeat runs, not every such curve was filed as active; further: nearly all actives have a fitted effect of over 40% in size)
Procedure, shortened: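 Following seeding of 2,000 PGC/ERR cells/well and 6 hours' incubation, test compounds were delivered in DMSO. The plates then sat 17.5 hours at 37 C before a fluorogenic live-cell protease reagent (CellTiter-Fluor) was read after 30 min.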

[6] = qHTS assay to identify small molecule antagonists of the estrogen related receptor signaling pathway with the pleiotropic PPARgamma coactivator (PGC) from Tox21 10K library (AID 1224841; call rule not given here; further: actives are mostly falling curves and most rising ones were filed inactive; nearly all actives have a fitted effect of over 50% in size; further: potency means the concentration at half of the fitted maximal effect)
Procedure, shortened: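 qHTS antagonist format: PGC/ERR cells, 2k/well, compound in DMSO by pin transfer after 6 h attachment, 18 h treatment at 37 C, One-Glo luminescence read at 30 min.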

[7] = qHTS assay to identify small molecule agonists of the estrogen related receptor signaling pathway with the pleiotropic PPARgamma coactivator (PGC) from Tox21 10K library (AID 1224842); further: nearly all actives have a fitted effect of over 15% in size; further: potency means the concentration at half of the fitted maximal effect
Procedure, shortened: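 PGC/ERR reporter cell line, 2,000 cells per well, incubated 6 h at 37 C before 23 nL compound in DMSO was added. After 18 h at 37 C, One-Glo luminescence read following 30 min at room temperature.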

[8] = molecular target: Thyrotropin receptor (Homo sapiens) (UniProt P16473); experiment: qHTS assay to identify small molecule agonists of the thyroid stimulating hormone receptor (TSHR) signaling pathway (AID 1224843; calls by dose curve; further: nearly all actives have a fitted effect of over 45% in size; further: potency means the concentration at half of the fitted maximal effect)
Chain of Thyrotropin receptor (Homo sapiens) (P16473 whole entry, looked up): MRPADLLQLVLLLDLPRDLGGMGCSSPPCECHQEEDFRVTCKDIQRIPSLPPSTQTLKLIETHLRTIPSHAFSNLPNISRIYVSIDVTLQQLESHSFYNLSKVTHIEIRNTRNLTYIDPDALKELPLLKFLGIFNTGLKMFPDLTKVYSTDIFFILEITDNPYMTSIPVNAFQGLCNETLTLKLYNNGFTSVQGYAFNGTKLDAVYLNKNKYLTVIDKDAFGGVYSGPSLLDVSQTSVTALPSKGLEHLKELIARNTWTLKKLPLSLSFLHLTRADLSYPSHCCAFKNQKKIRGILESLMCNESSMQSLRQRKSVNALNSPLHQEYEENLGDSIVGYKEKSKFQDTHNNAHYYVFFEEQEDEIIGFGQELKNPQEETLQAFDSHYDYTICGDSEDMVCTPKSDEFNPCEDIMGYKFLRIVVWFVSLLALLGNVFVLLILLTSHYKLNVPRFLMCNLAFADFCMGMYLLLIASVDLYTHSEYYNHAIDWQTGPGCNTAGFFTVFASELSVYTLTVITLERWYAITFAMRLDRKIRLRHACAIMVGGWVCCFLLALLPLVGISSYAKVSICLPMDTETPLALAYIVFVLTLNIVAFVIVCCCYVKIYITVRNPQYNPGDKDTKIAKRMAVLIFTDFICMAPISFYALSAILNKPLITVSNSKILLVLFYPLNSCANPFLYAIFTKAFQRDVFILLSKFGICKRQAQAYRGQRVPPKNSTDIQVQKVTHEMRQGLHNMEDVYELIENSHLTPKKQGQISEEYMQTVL
Procedure, shortened: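 Steps: seed 800 TSHR-HEK293 cells per well; add test compound and hold 30 min at ambient temperature; dispense cAMP-d2 then anti-cAMP cryptate; incubate 1 h at ambient; measure fluorescence intensity.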

[9] = qHTS assay to identify small molecule agonists of the hypoxia (HIF-1) signaling pathway - cell viability counter screen (AID 1224844; calls by dose curve; further: nearly all actives have a fitted effect of over 50% in size; further: potency means the concentration at half of the fitted maximal effect)
Procedure, shortened: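 Cells (HRE-bla ME-180, 2,000 per well) sat 5 hrs at 37C, got compound for 17 hrs, were read for CCF4-AM FRET, and were finally lysed with CellTiter-Glo for a 30 min room-temperature luminescence read.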

[10] = qHTS assay to identify small molecule agonists of H2AX (AID 1224845; active means well fitted activation curve with a large enough effect in the signal ratio in the repeat runs, not every such curve was filed as active; the % refers to the signal ratio; further: potency means the concentration at half of the fitted maximal effect)
Procedure, shortened: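 Wild-type CHO-K1 cells, plated overnight, exposed 3hr at 37C to 15 concentrations (0.76% DMSO final). Lysed, then HTRF anti-pH2AX (S139) cryptate and anti-H2AX-d2 antibodies, 24 hr room temperature; 665/620 nm emission read.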

[11] = qHTS assay to identify small molecule agonists of the hypoxia (HIF-1) signaling pathway (AID 1224846; active means well fitted activation curve with a large enough effect in the signal ratio in the repeat runs, not every such curve was filed as active; the % refers to the signal ratio; further: potency means the concentration at half of the fitted maximal effect)
Procedure, shortened: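 A low-serum medium (0.5% dialyzed FBS) holding 2,000 HRE-bla ME-180 cells per well is preincubated for 5 hrs, dosed with compounds by pintool, and kept a further 17 hrs at 37C, 5% CO2 before CCF4-AM FRET detection of beta-lactamase.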

[12] = qHTS assay to identify small molecule agonists of the constitutive androstane receptor (CAR) signaling pathway - cell viability counter screen (AID 1224836); further: series mostly up to about 92 µM; nearly all actives have a fitted effect of over 45% in size
Procedure, shortened: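 Using CellTiter-Fluor, viability of HepG2 cells harbouring hCAR and CYP2B6-2.2kb was measured following 23 h incubation with a 15-concentration compound series plus PK11195 (0.75 uM final).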

Measured: Potency

SC1CCCCC1
not listed: [12]
inactive: all other assays above

O=C(NCc1ncc(C(F)(F)F)cc1Cl)c1c(Cl)cccc1Cl
inactive: [1] | [12] | [4] | [9] | [10]
active: [11] 15.5 µM

Cc1cccc(C)c1C
not listed: [6] | [7] | [12]
inactive: all other assays above

CCCCCCCCc1ccc(Nc2ccc(CCCCCCCC)cc2)cc1
active: [6] 11.9 µM
not listed: [12]
inactive: all other assays above

Cc1c(Cl)c(=O)oc2cc(O)ccc12
inactive: [1] | [3] | [8] | [9]

O=C1OC(O)C(C(Cl)Cl)=C1Cl (stereo unspecified)
inactive: [1] | [2] | [8]

Clc1nc(C(Cl)(Cl)Cl)c(Cl)c(Cl)c1Cl
inactive: [1] | [2] | [4] | [7]
active: [3] 54.5 µM | [9] 4.9 µM

CCn1c2ccccc2c2ccccc21
active: [4] 27.3 µM
not listed: [2] | [6] | [7] | [11]
inactive: all other assays above

c1ccc2c(c1)-c1ccc3ccc4cccc5cc-2c1c3c45
inactive: [3] | [8] | [9] | [10]
active: [1] 11 µM | [4] 11.9 µM

CCOc1nc(F)cc2nc(S(=O)(=O)Nc3c(Cl)cccc3C(=O)OC)nn12
inactive: [12] | [2] | [3] | [4] | [5] | [8] | [10]

C=CC(=O)O[C@H]1C[C@@H]2CC[C@@]1(C)C2(C)C
inactive: [1] | [2] | [4] | [5] | [7] | [9] | [11]

O=C1OC(=O)c2cc(-c3ccc4c(c3)C(=O)OC4=O)ccc21
not listed: [2] | [6] | [7] | [8]
inactive: all other assays above

C=CC(=O)OCC(Br)CBr (stereo unspecified)
inactive: [1] | [12] | [5] | [8] | [10]

CCSCC
inactive: [1] | [12] | [5] | [9]

CN1CC[C@H](c2c(O)cc(O)c3c(=O)cc(-c4ccccc4Cl)oc23)[C@H](O)C1
inactive: [4] | [5] | [6] | [9] | [10]
active: [2] 0.0944 µM | [3] 0.596 µM | [7] 0.531 µM

O[Si](c1ccccc1)(c1ccccc1)c1ccccc1
active: [4] 30.6 µM | [6] 68.6 µM | [8] 48.6 µM
not listed: [2] | [5] | [11]
inactive: all other assays above

CC(C)(c1ccc(Oc2ccc(N)cc2)cc1)c1ccc(Oc2ccc(N)cc2)cc1
inactive: [3]
active: [1] 22.4 µM | [8] 27.3 µM | [9] 24.5 µM

O=S(=O)(c1ccc(OCc2ccccc2)cc1)c1ccccc1O
not listed: [6] | [11] | [12]
inactive: all other assays above

CC(C)=CCC[C@H](C)CC=O
inactive: [1] | [2] | [5] | [8] | [9] | [10]

Nc1cccnc1N
inactive: [1] | [3] | [4] | [8] | [9] | [11]

COc1cc(OC)nc(NC(=O)NS(=O)(=O)Nc2ccccc2C(=O)N(C)C)n1
not listed: [12]
inactive: all other assays above

O=C1OC2(c3ccccc31)c1ccc(O)c(Br)c1Oc1c2ccc(O)c1Br
inactive: [2] | [3] | [4] | [6] | [7] | [9]
active: [1] 35.6 µM

CC(=O)Nc1ccc(N=Nc2cc(C)ccc2O)cc1
active: [1] 3.17 µM | [7] 4.33 µM
inactive: [3] | [9] | [10]

Nc1ccc(Oc2cccc(Oc3ccc(N)cc3)c2)cc1
active: [1] 35.6 µM | [3] 1.37 µM | [6] 8.63 µM | [10] 113 µM
not listed: [2]
inactive: all other assays above
